CaV13 FRET inh = Disruptors of the CACNA1D IQ motif to Ca2+-dependent inactivation inhibitor domain association, primary screening, Förster resonance energy transfer in intact living …. HEK cells, CFP/YFP FRET ICDI-IQ, plate reader, 10 min; percent FRET-ratio fall versus neutral wells. inhibition, % at 12.3 µM. hit rate 0.098% among 340,000;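 active = mean replicate inhibition of at least 30% and at least 1% of replicates passing that level; inconclusive = only one of the two criteria is met; inactive = neither criterion is met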;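 also: 0% = median of the neutral control wells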
PolyA inhibitor = yeast polyadenylation inhibition. S. cerevisiae SKY197-pL101 polyadenylation reporter, beta-gal luminescence; efflux-impaired pdr1/pdr3 knockout yeast; score 100 = 6 SD above DMSO. activity score, % at 12 µM. hit rate 0.02% among 300,000;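 active = lowest replicate activity score at least 50, where 100 means six control SD above control mean; inconclusive = lowest score under 50 but half or more replicates reach 50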;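 also: yeast exposed to compound for 9 h at 30 °C; higher score means more reporter readthrough which indicates perturbed polyadenylation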
M18AAP inhibitor = blocks P. falciparum M18 aspartyl aminopeptidase | inhibition, % at 7.35 µM | recombinant PfM18AAP, H-Glu-NHMec fluorogenic cleavage | hit rate 1.2% among 290,000 | AID 1822;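 active = inhibition above the campaign mean inhibition over all tested compounds plus 3 SD, cut at about 28% in these data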;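 also: 0% = plate median of test compound wells and 100% = 2 mM ZnCl2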
ALR H2O2 inh = human ALR oxidase inhibition via reduced H2O2 | P55789 | purified ALR, DTT oxidation, H2O2 HRP-luminol luminescence | hit rate 3.8% among 290,000 | inhibition, % (no concentration beside the values);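 active = mean replicate inhibition above about 79%, with every replicate also reaching it, limit read from the data; inconclusive = only one of the two criteria met; inactive = mean below limit and not every replicate reaching it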
Target sequence (P55789 whole entry, looked up): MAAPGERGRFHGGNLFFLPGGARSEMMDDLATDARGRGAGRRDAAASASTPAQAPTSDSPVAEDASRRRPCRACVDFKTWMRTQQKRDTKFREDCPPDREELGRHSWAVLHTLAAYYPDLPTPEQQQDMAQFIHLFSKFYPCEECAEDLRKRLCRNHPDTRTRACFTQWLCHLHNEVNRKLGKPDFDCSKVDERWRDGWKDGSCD
IDE cell activ = activators of human insulin-degrading enzyme in cells | hit rate 0.073% among 340,000 | activation, % at 5.96 µM | P14735 | HEK cells, FAbeta-B cleavage, fluorescence polarization; 0% vehicle, 100% cell-free pure enzyme wells;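 active = activation above the mean of all tested compounds plus 3 SD, set per screening campaign, cut at about 17% in these data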
IDE inh = inhibitors of human insulin-degrading enzyme in cells | P14735 | HEK cells, FAbetaB cleavage, fluorescence polarization | inhibition, % at 5.59 µM | hit rate 0.41% among 320,000;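 active = percent inhibition above the average of all tested compounds plus 3 SD, set per screening campaign, cut at about 16% in these data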;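 also: IDE supplied by intact live HEK cells; FP after avidin binding of uncleaved biotin substrate so inhibition keeps polarization high; 0% = DMSO wells and 100% = 60 µM reference IDE inhibitor Ii1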
* marks the source's active call; other numbers are inactive results; u = inconclusive; x = not tested or not shown. Rows were chosen to be rich in hits. Some 4.1% of all compounds tested hit in one or more screens of this group.

SMILES	CaV13 FRET inh	PolyA inhibitor	M18AAP inhibitor	ALR H2O2 inh	IDE cell activ	IDE inh
COc1ccc(/C=C(/C#N)C(=O)Nc2cccc([N+](=O)[O-])c2)cc1C(=O)O	-4	-1	0	97*	7	6
CC(C)c1cc(C(=O)N/N=C/c2ccco2)n[nH]1	0	-9	-1	83*	-1	0
Cc1ccc(NC(=O)Nc2nc(-c3ccc(C)s3)cs2)cc1	-5	-21	28*	8	2	-2
Cc1ccc(NC(=O)c2ccc3c(c2)NC(=O)CS3)nc1	-8	-3	x	6	1	3
O=C(NNS(=O)(=O)c1ccc(F)cc1)c1ccccc1F	-3	-12	11	24	7	2
COc1ccc(N2CCN(C(=O)CCNS(=O)(=O)c3ccc(C)cc3)CC2)cc1	-2	6	-1	99*	-2	3
CCC(C)(C)NC(=O)C(c1ccccn1)N(C(=O)c1csnn1)c1ccc(C)c(C)c1 (centres undefined)	-7	16	0	-1	2	1
Cc1nc(NC(=O)CSc2ccc(-c3nc4ccccc4[nH]3)cn2)sc1C	-9	-18	12	99*	0	6
COc1ccc(CC(=O)NCc2n[nH]c(=S)n2C)cc1	-2	7	4	97*	0	-4
Nc1cccc2c1C(=O)N(C(=O)/C=C/c1cccc(Br)c1)C2=O	-7	8	-12	x	6	x
O=[N+]([O-])c1ccc(/C=C2\CCC(C3=CCCC3)=C2N2CCOCC2)cc1	-3	21	11	97*	-2	4
O=C(NCc1ccc2c(c1)OCO2)c1nc(S(=O)(=O)Cc2ccccc2)ncc1Cl	-6	-12	-22	99*	3	-1
COc1ccc(-n2c(O)c(/C=N/NS(=O)(=O)c3ccc(C)c([N+](=O)[O-])c3)c3ccccc3c2=O)cc1OC	-14	8	11	97*	-15	1
CCC(C)(O)C(=O)N[C@H]1CCCN1C(=O)/C=C/c1ccccc1 (some centres undefined)	-10	x	x	-13	-2	-1
CC(=O)Nc1cccc(Nc2nc(-c3ccccc3F)nc3ccccc23)c1	-2	5	-3	98*	1	0
CCOc1ccc(Nc2nc(Cc3nnc(SCC(=O)NCc4ccco4)n3CC)cs2)cc1	-5	-11	30*	11	2	3
CC1=C(C(=O)N(C)C)CC(CC(=O)NC2CCCCC2)C(=O)N1Cc1ccccc1 (centres undefined)	-10	x	x	x	x	x
CC(C)n1nnnc1C1c2ccccc2C(=O)N1Cc1cccc(F)c1 (centres undefined)	-7	x	x	x	x	x
CCCc1cc(=O)oc2cc(C)cc(OCC(=O)Nc3ccc(S(N)(=O)=O)cc3)c12	-3	u	2	x	4	-3
COc1cc(/C=N/n2c(C)nc3ccccc3c2=O)cc(OC)c1O	-19	-12	7	x	-7	2
CCOC(=O)N1CCC(NC(=O)c2csc3c2CCCC3)CC1	-7	-6	-2	x	-3	4
CNCc1ccccc1Sc1cc(O)ccc1O	-3	x	14	82*	-21	11
CC1CN(Cc2ccccc2)C(=O)NC1=O (centres undefined)	-9	x	x	x	5	x
COc1ccc(-c2csc(/C(C#N)=C(\O)CSc3nccn3C)n2)cc1OC	x	20	3	86*	-3	-3
C/C(=N/NC(=O)c1ccncc1)c1ccccc1	-5	-6	6	-9	2	2
SMILES	CaV13 FRET inh	PolyA inhibitor	M18AAP inhibitor	ALR H2O2 inh	IDE cell activ	IDE inh
CC(=O)c1cc2c(cc1NC(=O)CN1Cc3ccccc3C1=O)OCO2	-7	2	-3	-29	-5	-3
COc1ccc(NS(=O)(=O)c2ccc(N3CCCC3)c(N)c2)cc1	-3	4	8	92*	-4	2
CCN(C(=S)NC(=O)CCc1ccccc1)c1ccccc1	-3	7	-7	77*	0	1
CCn1c(NCc2cc(OC)c(OC)c(OC)c2)nc2ccccc21	11	7	-1	97*	5	-2
CSCC(=O)N1CCCC(N2CCN(c3ccc(F)cc3)CC2)C1 (centres undefined)	-20	2	5	59	-2	5
CC(C)(C)c1cc(CCC(=O)NNC(=O)c2ccco2)cc(C(C)(C)C)c1O	-5	-5	3	x	3	3
CN1CCN(c2ccc(CNC(=O)C3(C)Cc4c(-c5ccccc5)ccnc4O3)cc2)CC1 (centres undefined)	-8	x	x	x	x	x
CC(C)Cc1ccc(CN2CCCC(NC(=O)CCN3CCCO3)C2)cc1 (centres undefined)	-6	11	0	-11	9	4
Nc1ccc(-c2ccc(N)c(C(=O)O)c2)cc1C(=O)O	-5	0	16	83*	7	-2
CC(C)=NNc1nc(-c2ccccc2)cs1	-19	-18	13	97*	1	1
COC(=O)c1c(NC(=O)/C=C/C(=O)O)sc(C)c1-c1ccc(C)c(C)c1	-5	-14	10	x	0	6
Nc1ccccc1SCc1csc(-c2ccc(Cl)cc2)n1	-18	-6	11	98*	-5	1
COc1ccc(CSc2nc(O)cc(=O)n2CC(C)C)cc1F	-2	4	0	99*	-1	-4
Cc1ccccc1-c1nn[nH]n1	-5	15	-12	-4	7	6
O=C(Cn1nc(-c2ccc3c(c2)OCCO3)ccc1=O)Nc1cccc(NC(=O)c2ccccn2)c1	x	-3	-2	x	x	1
NS(=O)(=O)c1ccc(NC(=O)CSc2ncn[nH]2)cc1	-5	2	19	-27	6	5
CN(C)S(=O)(=O)c1cccc(NC(=O)c2cccc(S(=O)(=O)N3CCCCCC3)c2)c1	-6	x	x	x	3	x
Cc1c(N=Cc2nc3ccccc3[nH]2)c(=O)n(-c2ccccc2)n1C	-6	21	-5	-10	7	5
CCOc1cccc(C2C(C(=O)c3ccc(C)o3)=C(O)C(=O)N2c2nnc(C)s2)c1 (centres undefined)	-2	x	x	x	-1	x
CC(/C=C1\SC(=O)N(CCCC(=O)O)C1=O)=C\c1ccccc1	-4	18	1	97*	-4	11
CC(C)c1ccc(C2c3[nH]c4ccccc4c3C[C@H]3C(=O)N(c4ccccc4C(=O)N4CCC(C(=O)O)CC4)C(=O)N23)cc1 (some centres undefined)	x	0	0	98*	-1	-1
COc1ccc(C(=O)CSc2nccn2C)cc1	-3	10	0	99*	1	6
CCOC(CNC(=O)c1nnc(Cc2cc(OC)c(OC)c(OC)c2)o1)OCC	-6	18	0	5	4	2
O=C(c1cccc(N2CCCC2=O)c1)N1CCN(c2ccccc2)CC1	x	-2	1	24	-6	2
COc1ccc(C)cc1NC(=O)CCN1CCN(c2ccccc2)CC1	-5	-5	-4	95*	2	2
N#Cc1ccc(OCC(=O)OCC(=O)Nc2ccc(N3CCOCC3)cc2)cc1	-2	-6	x	94*	2	-4
CCN(C(=O)CN1CCN(c2ccccc2F)CC1)c1c(N)n(Cc2ccccc2)c(=O)[nH]c1=O	1	10	-6	-13	0	7

Assay outcomes as filed in PubChem BioAssay.
